# PubChem BioAssay AID651956 (Broad Institute, 2012)
# Entries with a potency or affinity are not part of this list. Results filed as inconclusive are left out. A number with no mark means an inactive call.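 Rule for the calls: active = in every test run, a fitted half-maximal concentration for signal decrease at or below twice the highest tested concentration; inconclusive = runs disagree, flat 30 to 70% decrease, or poor fit; inactive = the rest.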
# Experiment: activation of miR-122 Renilla sensor silencing – cell-based, Huh7 psiCHECK-miR122, Renilla luciferase, cherry-picked, dose response (AID 651956);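 note: 0% = median neutral control wells and -100% = median positive control wells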
# Conditions: Huh7 psiCHECK-miR122 Renilla luciferase reporter, 48 h; series mostly up to 35 µM; activity change, negative = signal decrease: at the top concentration
row,Compound,"activity change, negative = signal decrease"
1,CCCNC(=O)N1C[C@@H]2[C@H](c3ccccc31)[C@@H](CO)N2C(=O)C1CCOCC1,0%
2,CC(C)C(=O)Nc1ccc2c(c1)C(=O)N(C)[C@H]1CC[C@@H](CC(=O)NCCCN(C)C)O[C@H]1CO2,-23.1%
3,COc1cccc(C(=O)Nc2ccc3c(c2)C(=O)N(C)[C@H]2CC[C@H](CC(=O)NCc4ccc(F)cc4)O[C@H]2CO3)c1,100%
4,CN1C(=O)c2cc(NC(=O)C3CC3)ccc2OC[C@@H]2O[C@H](CC(=O)NCCN3CCCC3)CC[C@H]21,89.1%
5,CN(C[C@H]1N[C@@H](CO)[C@H]1c1ccc(-c2cccc(F)c2)cc1)C(=O)C1CCC1,282%
6,C/C=C/c1ccc([C@H]2[C@@H](CO)N(Cc3ccccn3)[C@H]2CNC(C)=O)cc1,-24.4%
7,C/C=C/c1ccc([C@H]2[C@H](CO)N[C@H]2CN(C)S(=O)(=O)c2ccccc2)cc1,-26.8%
8,O=C(C1CC1)N(CCN(C(=O)C1CC1)c1ccccc1)c1ccccc1,-22.7%
9,O=C(CC(F)(F)F)N1C[C@@H]2[C@H](c3ccccc31)[C@@H](CO)N2C(=O)C1CCCC1,-32.5%
10,CCC(=O)Nc1ccc2c(c1)C(=O)N(C)[C@@H]1CC[C@H](CC(=O)NCCN3CCCCC3)O[C@H]1CO2,-46.3%
11,COc1ccc(NC(=O)N(C)C[C@@H]2Oc3cc(C#CCC(C)C)ccc3S(=O)(=O)N([C@@H](C)CO)C[C@@H]2C)cc1,-12.5%
12,O=C(Oc1c(CN2CCOCC2)cc(Cl)c2cccnc12)c1ccc(F)cc1,18.7%
13,CCOC(=O)c1nc(C)n(-c2ccc(Cl)cc2Cl)n1,-7.11%
14,Oc1ccc(/C=N/Nc2nccnc2Cl)c(O)c1,-20.7%
15,C[C@@H]1CN([C@@H](C)CO)C(=O)c2cccc(NC(=O)Nc3ccc4c(c3)OCO4)c2O[C@@H]1CN(C)Cc1ccc(Oc2ccccc2)cc1,-41.5%
16,C[C@H]1CN([C@@H](C)CO)S(=O)(=O)c2ccc(C#Cc3ccccc3F)cc2O[C@@H]1CN(C)C(=O)c1ccc2c(c1)OCO2,-132%
17,CN1C(=O)c2cc(NC(=O)Nc3ccccc3F)ccc2OC[C@@H]2O[C@H](CC(=O)O)CC[C@@H]21,3.48% [at 30 µM]
18,CNC(=O)C[C@@H]1CC[C@@H]2[C@@H](COc3ccc(NC(=O)c4ccccc4OC)cc3C(=O)N2C)O1,124%
19,C[C@@H]1CN([C@H](C)CO)C(=O)c2cccc(NC(=O)c3ccc(-c4nccs4)cc3)c2O[C@H]1CN(C)S(=O)(=O)c1ccc(F)cc1,-21.7% [at 30 µM]

row,Compound,"activity change, negative = signal decrease"
1,CN1C(=O)c2cc(NC(=O)Cc3ccccc3)ccc2OC[C@H]2O[C@@H](CC(=O)NC3CCC3)CC[C@@H]21,6.97%
2,CCCNC(=O)C[C@@H]1CC[C@@H]2[C@H](COc3ccc(NC(=O)c4cc(F)cc(F)c4)cc3C(=O)N2C)O1,54.3%
3,COc1cccc(S(=O)(=O)N(C)C[C@@H]2Oc3cc(C4=CCCCC4)ccc3S(=O)(=O)N([C@H](C)CO)C[C@@H]2C)c1,258%
4,C[C@@H]1CN([C@@H](C)CO)S(=O)(=O)c2ccc(C3=CCCC3)cc2O[C@@H]1CN(C)C(=O)c1ccc(F)cc1,-64.2%
5,CC(=O)Nc1ccc2c(c1)C(=O)N(C)[C@H]1CC[C@@H](CC(=O)NCc3ccc4c(c3)OCO4)O[C@@H]1CO2,-26.6% [at 30 µM]
6,CC(C)Oc1ccc(C(CCN)C2CCCCC2)cc1 (stereo not drawn),-110%
7,CCNC(=O)CCC(=O)Nc1cc(Cl)ccc1C,-22.6%
8,COCC(=O)Nc1ccc2c(c1)C(=O)N(C)[C@H]1CC[C@@H](CC(=O)NC3CCCC3)O[C@H]1CO2,68.8%
9,Cc1ccnc(Nc2nc(-c3c(C)nc4sccn34)cs2)c1,-54.8%
10,CCCNC(=O)Nc1ccc2c(c1)C(=O)N(C)[C@@H]1CC[C@@H](CC(=O)NCC3CCCCC3)O[C@H]1CO2,71.2%
11,O=C(NCC(c1cccnc1)N1CCOCC1)NC1CCCCC1 (stereo not drawn),-10.8%
12,O=C(Nc1ccc(CN2CCOCC2)cc1)c1ccc(-c2ccc(Cl)cc2Cl)o1,-3.51%
13,Cc1cc(C)n(C(=O)Cn2nc(C)c(Br)c2C)n1,28.7%
14,CCOc1cc(C(=O)NC(C)COC)cc(OCC)c1OCC (stereo not drawn),-21.1%
15,COc1ccc(CN2CCN(Cc3cccn3-c3ncccn3)CC2CCO)c(C)c1C (stereo not drawn),-44.7%
16,CCCCCn1c(=O)[nH]c2cc(C(=O)NCCN3C(C)CCCC3C)ccc2c1=O (stereo not drawn),56.6%
17,C[C@H]1CN([C@@H](C)CO)S(=O)(=O)c2ccc(-c3ccccc3F)cc2O[C@@H]1CN(C)Cc1cccnc1,-53.4%
18,CC(C)C(=O)Nc1ccc2c(c1)C(=O)N(C)[C@@H]1CC[C@H](CC(=O)O)O[C@H]1CO2,-14.9%
19,CNC(=O)C[C@@H]1CC[C@@H]2[C@H](COc3ccc(NC(=O)c4cccc(OC)c4)cc3C(=O)N2C)O1,16.2%
